# From the antibiotic and cytotoxicity screens of Wong et al. (2023)
# Out of some 39,000 compounds screened, about 3,300 (8.5%) were called active. Only a selection was taken, and actives are over-represented in it overall.
# Tested on: HepG2
# Assay: cytotoxicity call (relative viability < 0.9)
# Settings: 10 µM
row,SMILES,cytotoxicity call
1,C[C@H](CO)N1C[C@H](C)[C@H](CN(C)Cc2ccc(Oc3ccccc3)cc2)Oc2ccc(NC(=O)CCCN(C)C)cc2CC1=O,inactive
2,COc1ccc(NC(=O)Nc2ccc3c(c2)C(=O)N([C@H](C)CO)C[C@H](C)[C@@H](CN(C)S(C)(=O)=O)O3)cc1,inactive
3,C#CC1(O)CCC2C3CCC4=CC(=O)CCC4C3CCC21C (stereo not drawn),inactive
4,C[C@H]1CN([C@@H](C)CO)C(=O)Cc2cc(NS(=O)(=O)c3ccc(Cl)cc3)ccc2O[C@H]1CN(C)Cc1ccc(C(F)(F)F)cc1,active
5,C[C@H]1CN([C@@H](C)CO)C(=O)c2cc(NC(=O)Nc3ccc(C(F)(F)F)cc3)ccc2O[C@@H]1CN(C)C(=O)Nc1ccc(F)cc1,inactive
6,C[C@H]1CN([C@@H](C)CO)C(=O)c2cccc(NC(=O)C3CCCCC3)c2O[C@H]1CN(C)Cc1ccc(C(=O)Nc2ccccc2N)cc1,active
7,C[C@H]1CN([C@@H](C)CO)C(=O)c2cccc(NC(=O)CCCCCC(=O)Nc3ccccc3N)c2O[C@@H]1CN(C)Cc1ccc(Cl)c(Cl)c1,active
8,C[C@@H]1CN([C@H](C)CO)C(=O)Cc2cc(NS(C)(=O)=O)ccc2O[C@@H]1CN(C)S(C)(=O)=O,inactive
9,CC(C)(C)c1ccc(NC(=O)c2ccc(C(C)(C)C)s2)cc1,inactive
10,COc1ccc(S(=O)(=O)N(C)C[C@@H]2Oc3c(NC(=O)c4ccncc4)cccc3C(=O)N([C@@H](C)CO)C[C@H]2C)cc1,inactive
11,Cc1noc(C)c1NC(=O)N(C)C[C@@H]1Oc2c(NC(=O)Nc3cccc4ccccc34)cccc2C(=O)N([C@@H](C)CO)C[C@@H]1C,inactive
12,C[C@H]1CN([C@@H](C)CO)C(=O)c2cc(C#CC3(O)CCCC3)cnc2O[C@H]1CN(C)S(=O)(=O)c1ccc(F)cc1,inactive
13,O=C1NC(=O)/C(=C\c2ccccc2)N1,inactive
14,C[C@@H]1CCCCO[C@@H](CN(C)CC2CC2)[C@H](C)CN([C@@H](C)CO)C(=O)c2cc(NC(=O)Nc3ccc(F)cc3)ccc2O1,inactive
15,COc1ccc([C@@H]([C@H](Cc2ccccc2)OC(C)=O)N2C[C@@H](OC(C)=O)[C@@H]3[C@H]([C@@H]2Cc2ccccc2)N(C)O[C@H]3c2ccccc2)cc1,inactive
16,C[C@H]1CN([C@@H](C)CO)C(=O)c2cccc(NC(=O)Nc3ccc(C(F)(F)F)cc3)c2O[C@@H]1CN(C)Cc1ccc(Oc2ccccc2)cc1,inactive
17,Cc1ccc(S(=O)(=O)Nc2cccc3c2O[C@@H](CN(C)Cc2ccc(-c4ccccc4)cc2)[C@@H](C)CN([C@H](C)CO)C3=O)cc1,active
18,C[C@@H]1CN([C@H](C)CO)C(=O)CCCn2cc(nn2)CO[C@@H]1CN(C)C(=O)c1ccc(N2CCN(C)CC2)cc1,inactive
